Among the data in PubChem BioAssay (NCI) are growth values, retold here.

This is part of a sample that, as a whole, favours compounds with a hit. Of some 83,000 tested, about 20% had one in any assay.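 Percent growth is the endpoint: 0 to 100 indicates growth inhibition (40 means 60% inhibition), 0 means no net growth, and negative values indicate cell death.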 Unmarked numbers belong to inactive results. Active and inactive are the calls of the source. How the source made its calls: active means growth percent below 10; inactive means the rest.

Test systems include SK-MEL-2 melanoma; EKVX NSCLC; SN12C renal; UO-31 renal; TK-10 renal; ACHN renal; CAKI-1 renal; A498 renal; CCRF-CEM leukemia; MOLT-4 leukemia.
Common to all, as to assay: NCI-60 one-dose screen, 48 h (100 = growth as untreated, 0 = no growth, -100 = all killed)
Holding throughout (details): 10 µM unless noted

Turning to `Fc1ccc(Nc2nc(Nc3ccc(-c4nc5ccccc5[nH]4)cc3)nc(N3CCCC3)n2)cc1`, the growth is 95.2% with SK-MEL-2 melanoma; 71.9% in the experiment with EKVX NSCLC; 81.2% in the experiment on SN12C renal; 68.1% in the experiment with UO-31 renal; 151% with TK-10 renal; 73.1% in the experiment on ACHN renal. Also, the growth with CAKI-1 renal is 88%; in the experiment with A498 renal, 75.3%; in the experiment with CCRF-CEM leukemia, 5.35% (active); in the experiment with MOLT-4 leukemia, 48.2%.
In the case of `COc1ccc(-c2nc(Nc3ccc(-c4nc5ccccc5[nH]4)cc3)nc(N3CCOCC3)n2)cc1`, the growth was -19.2% (active) with SK-MEL-2 melanoma; 7.91% (active) in the experiment with EKVX NSCLC; 40.8% with SN12C renal; -43.5% (active) with UO-31 renal; 43.9% in the experiment with TK-10 renal; 9% (active) with ACHN renal. Further, the growth in the experiment on CAKI-1 renal is -56.6% (active); in the experiment with A498 renal it was -32.1% (active); in the experiment with CCRF-CEM leukemia, -1.84% (active); with MOLT-4 leukemia, 1.78% (active).
For the compound `c1ccc(CN2C(c3ccccc3)=Nc3ccccc3C2c2c[nH]c3ccccc23)cc1` (stereo not given), the growth is 69% in the experiment with SK-MEL-2 melanoma; 37.3% in the experiment on EKVX NSCLC; 36.4% in the experiment with SN12C renal; 24.5% with UO-31 renal; 45.8% in the experiment on TK-10 renal; 51.4% in the experiment on ACHN renal. Further, the growth in the experiment on CAKI-1 renal is 35.9%; in the experiment with A498 renal, 63.6%; in the experiment on CCRF-CEM leukemia it was 32.4%; with MOLT-4 leukemia, 2.6% (active).
Turning to `Clc1ccc(Cn2cc(-c3nc4ccc(Br)nc4n3Cc3ccc(Cl)cc3)c3cccnc32)cc1`, the growth was 89.2% with SK-MEL-2 melanoma; 77.8% with EKVX NSCLC; 86.8% with SN12C renal; 51.7% in the experiment on UO-31 renal; 112% in the experiment on TK-10 renal; 75% in the experiment with ACHN renal. In addition, the growth in the experiment on CAKI-1 renal was 82%; in the experiment with A498 renal it was 76.4%; in the experiment on CCRF-CEM leukemia, 78.6%; in the experiment with MOLT-4 leukemia, 59.3%.
Turning to `COc1ccc2[nH]cc(-c3nc(-c4c[nH]c5ncccc45)cs3)c2c1`, the growth in the experiment on SK-MEL-2 melanoma is 32.9%; in the experiment with EKVX NSCLC, 64.4%; in the experiment with SN12C renal it was 53.2%; in the experiment with UO-31 renal it was 15.1%; with TK-10 renal it was 31.9%; in the experiment with ACHN renal it was 19.8%. The growth in the experiment with CAKI-1 renal was 4.05% (active); with A498 renal, 10.9%; with CCRF-CEM leukemia, 28.3%; with MOLT-4 leukemia, 8.76% (active).
Turning to `COc1cc(/C=C/c2cc(/C=C/c3ccc(O)c(OC)c3)n(-c3ccc(Cl)cc3)c(=O)n2)ccc1O`, the growth is 92.6% in the experiment on SK-MEL-2 melanoma; 78.1% in the experiment with EKVX NSCLC; 80.8% with SN12C renal; 64.9% in the experiment on UO-31 renal; 118% in the experiment on TK-10 renal; 83.1% in the experiment with ACHN renal. The growth is 92.9% with CAKI-1 renal, 102% with A498 renal, 44.2% in the experiment on CCRF-CEM leukemia and 43% in the experiment on MOLT-4 leukemia.
Regarding `O=C(NCN1C(=O)c2cccc3cccc(c23)C1=O)N1CCC(Cc2ccccc2)CC1`, the growth in the experiment on SK-MEL-2 melanoma was 103%; in the experiment with EKVX NSCLC, 93.4%; in the experiment on SN12C renal, 99.2%; in the experiment on UO-31 renal, 72.2%; in the experiment on TK-10 renal, 98%; in the experiment with ACHN renal, 101%. Besides, the growth with CAKI-1 renal was 82.9%; in the experiment on A498 renal, -36% (active); in the experiment on CCRF-CEM leukemia, 79.9%; in the experiment with MOLT-4 leukemia it was 84.7%.
In the case of `Cc1nc([P+](c2ccccc2)(c2ccccc2)c2ccccc2)c(Sc2sc(-c3ccccc3)nc2[P+](c2ccccc2)(c2ccccc2)c2ccccc2)o1`, the growth was 3.95% (active) with SK-MEL-2 melanoma; 14.8% in the experiment with EKVX NSCLC; 7.4% (active) in the experiment with SN12C renal; 20.9% with UO-31 renal; 38.7% in the experiment with TK-10 renal; 17.3% in the experiment on ACHN renal. In addition, the growth in the experiment on CAKI-1 renal is 15.4%; in the experiment with A498 renal, -9.69% (active); in the experiment on CCRF-CEM leukemia, 18.4%; with MOLT-4 leukemia, 13%.
For `O=C1CNCCN1`, the growth in the experiment with SK-MEL-2 melanoma was 106%; in the experiment on EKVX NSCLC, 101%; in the experiment with SN12C renal it was 97.8%; in the experiment with UO-31 renal it was 91.7%; in the experiment on TK-10 renal, 100%; with ACHN renal, 106%. The growth is 93.1% in the experiment with CAKI-1 renal, 98% in the experiment with A498 renal, 99.7% with CCRF-CEM leukemia and 94% with MOLT-4 leukemia.
Turning to `O=C(O[C@@H]1Cc2c(O)cc(O)cc2O[C@@H]1c1cc(O)c(O)c(O)c1)c1cc(O)c2c(c1)OCO2`, the growth in the experiment with SK-MEL-2 melanoma was 102%; in the experiment with EKVX NSCLC, 102%; in the experiment on SN12C renal, 98.6%; with UO-31 renal, 92.2%; with TK-10 renal, 88.4%; with ACHN renal, 112%. Besides, the growth with CAKI-1 renal was 94.4%; in the experiment with A498 renal, 117%; with CCRF-CEM leukemia it was 93%; in the experiment on MOLT-4 leukemia it was 81.5%.
For the compound `COc1cnc2c(c1)C(=O)c1c-2n(CCCN2CCN(CCO)CC2)c(=O)c2cc([N+](=O)[O-])ccc12`, the growth in the experiment with SK-MEL-2 melanoma was 108%; in the experiment on EKVX NSCLC, 66%; in the experiment on SN12C renal, 54%; with UO-31 renal, 36.6%; with TK-10 renal it was 97.2%; with ACHN renal, 25.1%. Also, the growth in the experiment on CAKI-1 renal was 37.8%; with A498 renal, -5.96% (active); with CCRF-CEM leukemia it was -5.14% (active); in the experiment on MOLT-4 leukemia, 0.798% (active).
With `c1ccc2[nH]c(-c3ccc(Nc4nc(N5CCCCC5)nc(N5CCOCC5)n4)cc3)nc2c1`, the growth is -20.6% (active) in the experiment on SK-MEL-2 melanoma; 27.7% with EKVX NSCLC; 52.4% with SN12C renal; -37.8% (active) with UO-31 renal; 58.8% in the experiment with TK-10 renal; 22.9% with ACHN renal. Further, the growth in the experiment with CAKI-1 renal is -46.9% (active); in the experiment with A498 renal, -28.6% (active); with CCRF-CEM leukemia, 8.74% (active); with MOLT-4 leukemia, 13.7%.
Consider `Fc1ccc2[nH]cc(-c3nc(-c4c[nH]c5ncccc45)cs3)c2c1`, for which the growth was 52.9% with SK-MEL-2 melanoma; 37.2% with EKVX NSCLC; 49.3% in the experiment on SN12C renal; 41.8% in the experiment on UO-31 renal; 52.2% with TK-10 renal; 11.3% in the experiment with ACHN renal. Also, the growth with CAKI-1 renal was 18.6%; in the experiment on A498 renal, 33.5%; in the experiment on CCRF-CEM leukemia, 18.7%; in the experiment on MOLT-4 leukemia it was 2.93% (active).
